Several values for one entry are separate records, joined by “and”; a condition that tells them apart may be missing. Equal values may be shown once. Results filed as inconclusive are left out. Some compounds were tested as several samples or in several runs, with calls that do not always agree. Activity calls are given as the source filed them. The calls were made as follows, unless noted: active = hit-call score of the fitted dose curve at least 0.9, where 1 is the maximum; inconclusive = response in the unintended direction; inactive = score below 0.9.
Assays:
[1] = Tanguay_ZF_120hpf_SWIM_legacy: (Legacy) Oregon State University Tanguay Lab 120 Hour Post-fertilization zebrafish Assay for Swim Bladder Malformation (AID 2283654);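 also: swim bladder malformation in each larva scored yes or no under brightfield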
In short: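 Tropical 5D embryos dechorionated at 4 hpf; 1 embryo/well from 6 hpf; static, sealed, dark exposure at 28C until 120 hpf; final DMSO 0.64%; 5uM trimethyltin chloride positive control; swim bladder defect recorded yes/no; dead embryos not scored.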

[2] = Tanguay_ZF_120hpf_TRUN_legacy: (Legacy) Oregon State University Tanguay Lab 120 Hour Post-fertilization zebrafish Assay for Truncated Body (AID 2283655)
In short: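 Tropical 5D wild-type embryos, dechorionated with pronase at 4 hpf, were placed singly in wells at 6 hpf and statically exposed at 28C until 120 hpf, final DMSO 0.64%. Truncated body was scored present/absent by brightfield microscopy.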

[3] = Tanguay_ZF_120hpf_NC_legacy: (Legacy) Oregon State University Tanguay Lab 120 Hour Post-fertilization zebrafish Assay for Notochord and Tail Malformation (AID 2283656)
In short: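 Binary notochord-distortion calls, made by brightfield inspection, form the read-out; activity is fitted in the positive direction against DMSO. Exposure ran statically from 6 to 120 hpf at 28C with 0.64% DMSO.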

[4] = read-out: ABC Transporter (ABCB1), ABCB1 (gene 5243); assay: CLD_ABCB1_6hr: CellzDirect (CLD) Gene Expression Assay for ABC Transporter (ABCB1) at 6 hours (AID 2283659);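 also: hits raise ABCB1 transcript above the DMSO vehicle baseline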
In short: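 ABCB1 transcript measured by quantitative nuclease protection assay, chemiluminescent read-out, 6 h after dosing human hepatocyte cultures (0.2% DMSO vehicle, daily redosing). Activity fitted as increase over DMSO baseline; cytotoxicity flagged by phase-contrast morphology.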

[5] = read-out: xenobiotic metabolism (CYP1A1), CYP1A1 (gene 1543); assay: CLD_CYP1A1_6hr: CellzDirect (CLD) Gene Expression Assay for xenobiotic metabolism (CYP1A1) at 6 hours (AID 2283661);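 as to AC50: potency for transcript induction above DMSO vehicle baseline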
In short: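 Read-out 6 h post-dose: qNPA chemiluminescent quantitation of transcript induction against 0.2% DMSO. Cells were cultured primary human hepatocytes from two separate donor preparations; phase-contrast morphology annotated apparent cytotoxicity.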

[6] = tested on: Thyroperoxidase (TPO), gene 54314; assay: CCTE_Simmons_AUR_rTPO: CCTE's Amplex UltraRed Assay for Thyroperoxidase (TPO) Inhibition, Simmons Lab (AID 2283662);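 as to AC50: potency for loss of signal meaning inhibition of peroxidase activity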
In short: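 Cell-free peroxidase activity assay using rat thyroid gland microsomes with excess H2O2 (300 uM) and 25 uM Amplex UltraRed. Compounds tested from 5 nM to 87.5 uM; fluorescence measured after 30 min at 37C, analysed relative to DMSO baseline.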

[7] = read-out: solute carrier (SLC22A6), SLC22A6 (gene 9356); assay: LTEA_HepaRG_SLC22A6: Life Technologies and Expression Analysis (LTEA) Assay for solute carrier (SLC22A6) using HepaRG (AID 2283653; active = hit-call score of the fitted dose curve at least 0.9, where 1 is the maximum; inactive = score below 0.9); settings: mRNA level, 48 h; actives raise or lower the signal
In short: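 Differentiated human HepaRG cells were exposed for 48 h in serum-free induction medium to eight concentrations (top 100 uM, half-log steps, 0.5% DMSO), in duplicate. SLC22A6 mRNA was quantified by qRT-PCR, normalised to ACTB, GAPDH and POLR2A, and fitted bidirectionally against DMSO.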

[8] = read-out: solute carrier (SLC10A1), SLC10A1 (gene 6554); assay: LTEA_HepaRG_SLC10A1: Life Technologies and Expression Analysis (LTEA) Assay for solute carrier (SLC10A1) using HepaRG (AID 2283657; active = hit-call score of the fitted dose curve at least 0.9, where 1 is the maximum; inactive = score below 0.9); settings: mRNA level, 48 h; actives raise or lower the signal
In short: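 HepaRG, 48 h exposure, 8-pt half-log curve from 100 uM in 0.5% DMSO, duplicates. Read-out: TaqMan qRT-PCR of SLC10A1 mRNA, normalized to three housekeeping genes. Gain/loss fit vs DMSO baseline.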

[9] = read-out: matrix metalloproteinase-1 (MMP1), MMP1 (gene 4312); assay: LTEA_HepaRG_MMP1: Life Technologies and Expression Analysis (LTEA) Assay for matrix metalloproteinase-1 (MMP1) using HepaRG (AID 2283658; active = hit-call score of the fitted dose curve at least 0.9, where 1 is the maximum; inactive = score below 0.9); settings: mRNA level, 48 h; actives raise or lower the signal
In short: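 Differentiated HepaRG cells, plated 48 h then switched to serum-free induction medium, were exposed in duplicate for 48 h to eight half-log concentrations up to 100 uM in 0.5% DMSO; MMP1 mRNA measured by qRT-PCR, normalized to ACTB, GAPDH, POLR2A.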

[10] = read-out: xenobiotic metabolism (CYP1A2), CYP1A2 (gene 1544); assay: CLD_CYP1A2_6hr: CellzDirect (CLD) Gene Expression Assay for xenobiotic metabolism (CYP1A2) at 6 hours (AID 2283663);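 as to AC50: potency is for induction meaning a rise in mRNA above DMSO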
In short: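 mRNA levels quantified by quantitative nuclease protection assay with chemiluminescence, 6 h after dosing human primary hepatocyte cultures (two donors) across several concentrations, vehicle 0.2% DMSO. Induction fitted upward versus DMSO; phase-contrast cytotoxicity annotated.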

In the case of CCCCOC(=O)c1ccccc1C(=O)OCCCC, the outcome [1] is reported as “inactive”, the outcome [2] is reported as “inactive” and the outcome [3] is reported as “inactive”. For the same compound, the outcome [4] was “inactive” and the AC50 [5] was 3.36 µM (active) and 5.18 µM (active).
In the case of COC(=O)c1ccccc1C(=O)OC, the outcome [1] is reported as “inactive”, the outcome [2] is reported as “inactive” and the outcome [3] is reported as “inactive”. The outcome [4] was “inactive” and the outcome [5] was “inactive”.
For CCCC1COC(Cn2cncn2)(c2ccc(Cl)cc2Cl)O1 (centres undefined), the outcome [1] was “inactive”, the outcome [2] was “inactive” and the outcome [3] was “inactive”. The outcome [4] was “inactive”, the AC50 [5] was 6.32 µM (active) and the outcome [6] was “inactive”.
With Oc1ccccc1-c1ccccc1 the outcome [1] was “inactive”, the outcome [2] was “inactive” and the outcome [3] was “inactive”. For the same compound, the outcome [4] was “inactive” and the AC50 [6] was 35.2 µM (active).
With Cc1c(F)c(F)c(COC(=O)C2C(/C=C(\Cl)C(F)(F)F)C2(C)C)c(F)c1F (centres undefined) the outcome [1] was “inactive”, the AC50 [2] was 2.36 µM (active) and the outcome [3] was “inactive”. The outcome [4] was “inactive” and the outcome [5] was “inactive”.
With OC(c1ccc(Cl)cc1)(c1cncnc1)c1ccccc1Cl (centres undefined) the outcome [7] was “inactive”, the outcome [1] was “inactive” and the outcome [3] was “inactive”. The AC50 [8] was 24.1 µM (active), the AC50 [9] was 59.8 µM (active) and the outcome [4] was “inactive”. For the same compound, the outcome [5] was “inactive”.
For CCNc1nc(Cl)nc(NC(C)C)n1, the outcome [1] was “inactive”, the outcome [2] was “inactive” and the outcome [3] was “inactive”. The outcome [4] was “inactive” and the AC50 [5] was 2.19 µM (active).
With CNC(=O)ON=CC(C)(C)SC the outcome [1] was “inactive”, the AC50 [2] was 1.07 µM (active) and the outcome [3] was “inactive”. For the same compound, the AC50 [5] was 0.000972 µM (active).
For CCCCNC(=O)OCC#CI, the outcome [1] was “inactive”, the outcome [2] was “inactive” and the outcome [3] was “inactive”. For the same compound, the outcome [4] was “inactive”, the AC50 [5] was 0.851 µM (active) and the outcome [5] was “inactive”.
For COc1nc(NC(C)C)nc(NC(C)C)n1, the outcome [1] was “inactive”, the outcome [2] was “inactive” and the outcome [3] was “inactive”. For the same compound, the outcome [4] was “inactive” and the AC50 [5] was 3.97 µM (active).
With Cc1ccc(-c2c(Cl)nc(C#N)n2S(=O)(=O)N(C)C)cc1 the outcome [1] was “inactive”, the outcome [2] was “inactive” and the outcome [3] was “inactive”. For the same compound, the outcome [4] was “inactive” and the AC50 [5] was 0.105 µM (active).
In the case of COP(=S)(OC)Oc1nc(Cl)c(Cl)cc1Cl, the outcome [1] is reported as “inactive”, the outcome [2] is reported as “inactive” and the outcome [3] is reported as “inactive”. For the same compound, the outcome [4] was “inactive”, the AC50 [5] was 5.29 µM (active) and the AC50 [6] was 4.62 µM (active).
In the case of CO/C=C(/C(=O)OC)c1ccccc1Oc1cc(Oc2ccccc2C#N)ncn1, the outcome [7] is reported as “inactive”, the outcome [1] is reported as “inactive” and the outcome [2] is reported as “inactive”. For the same compound, the outcome [3] was “inactive”, the AC50 [8] was 78.6 µM (active) and the outcome [9] was “inactive”. For the same compound, the outcome [4] was “inactive”.
With N#Cc1nn(-c2c(Cl)cc(C(F)(F)F)cc2Cl)c(N)c1S(=O)C(F)(F)F (centres undefined) the outcome [1] was “inactive”, the outcome [2] was “inactive” and the outcome [3] was “inactive”. The outcome [4] was “inactive”.
With COC(=O)N(OC)c1ccccc1COc1ccn(-c2ccc(Cl)cc2)n1 the outcome [1] was “inactive”, the outcome [2] was “inactive” and the outcome [3] was “inactive”.
For C=CCC1=C(C)C(OC(=O)C2C(C=C(C)C)C2(C)C)CC1=O (centres undefined), the outcome [1] was “inactive”, the outcome [2] was “inactive” and the outcome [3] was “inactive”. The outcome [4] was “inactive”, the outcome [5] was “inactive” and the AC50 [6] was 33.6 µM (active).
With COC(=O)C(C)Oc1ccc(Oc2ccc(Cl)cc2Cl)cc1 (centres undefined) the outcome [1] was “inactive”, the outcome [2] was “inactive” and the outcome [3] was “inactive”. The outcome [4] was “inactive” and the AC50 [5] was 3.97 µM (active) and 4.59 µM (active).
In the case of CCCN(CCC)c1c([N+](=O)[O-])cc(S(N)(=O)=O)cc1[N+](=O)[O-], the outcome [1] is reported as “inactive”, the outcome [2] is reported as “inactive” and the outcome [3] is reported as “inactive”. For the same compound, the outcome [4] was “inactive” and the outcome [6] was “inactive”.
For N#Cc1cc(Br)c(O)c(Br)c1, the outcome [1] was “inactive”, the outcome [2] was “inactive” and the outcome [3] was “inactive”. The outcome [4] was “inactive” and the outcome [5] was “inactive”.
For CC(C)(C)c1ccc(CSc2cnn(C(C)(C)C)c(=O)c2Cl)cc1, the outcome [1] was “inactive”, the outcome [2] was “inactive” and the outcome [3] was “inactive”.
For CCOC(=O)CC(SP(=S)(OC)OC)C(=O)OCC (centres undefined), the AC50 [1] was 28.8 µM (active), the AC50 [2] was 34.2 µM (active) and the outcome [3] was “inactive”. The outcome [4] was “inactive”, the AC50 [5] was 3.97 µM (active) and the AC50 [6] was 3.4 µM (active).
In the case of CCOc1cc(Oc2ccc(C(F)(F)F)cc2Cl)ccc1[N+](=O)[O-], the outcome [1] is reported as “inactive”, the outcome [2] is reported as “inactive” and the outcome [3] is reported as “inactive”. The outcome [4] was “inactive”.
With COc1cnc(OC)n2nc(NS(=O)(=O)c3c(OCC(F)F)cccc3C(F)(F)F)nc12 the outcome [1] was “inactive”, the outcome [2] was “inactive” and the outcome [3] was “inactive”. For the same compound, the outcome [4] was “inactive”, the AC50 [5] was 0.121 µM (active) and the AC50 [10] was 0.255 µM (active).
With CCOC(=O)C(Cl)Cc1cc(-n2nc(C)n(C(F)F)c2=O)c(F)cc1Cl (centres undefined) the outcome [1] was “inactive”, the outcome [2] was “inactive” and the outcome [3] was “inactive”. The outcome [4] was “inactive”, the AC50 [5] was 0.375 µM (active) and the outcome [10] was “inactive”.

— PubChem BioAssay (EPA / NIEHS)
